From PubChem BioAssay (NCATS)
Records with an inconclusive call do not appear. The source made the active and inactive calls. Calls follow the shape of the dose curve; as a rule, active = well fitted curve in the direction sought with a large enough effect; inconclusive = small, poorly fitted or top-dose-only effect, or another doubt; inactive = no such curve, though single readings can be large; an effect the other way counts as inactive or inconclusive.

Assays:
[1] = qHTS assay for measurement of the activity of small molecule inhibitors on Zika virus induced Caspase-3 activity in human iPSC derived neural progenitor cells (hNPCs) (AID 1224857); details: hNPCs ZIKV-induced caspase-3/7, Caspase-Glo luminescence, 6 h; series mostly up to 45.7 µM; also: nearly all actives have a fitted effect of over 65% in size
In short: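 Zika virus (2 FFU/cell) infection of human iPSC-derived NPCs, 6 h, following 1 h compound preincubation. Read-out: Caspase-Glo 3/7 luminescence.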

[2] = qHTS assay for measurement of the activity of small molecule inhibitors on Zika virus induced Caspase-3 activity in human astrocytoma cells (AID 1224859); details: SNB-19 ZIKV-induced caspase-3/7, luminescence, 6 h; series mostly up to 45.7 µM
In short: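 Caspase activation in ZIKV-infected SNB-19 cells (2 FFU/cell, 6 h) measured by Caspase-Glo 3/7 luminescence after 30 min RT; compound pre-incubated 1 h; normalised to uninfected and infected controls.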

[3] = qHTS assay to identify small molecule inhibitors of chordoma cells - UCH-1 (AID 1259355); details: UCH-1 chordoma viability, CellTiter-Glo, 48 h, combination, with auranofin plus four topoisomerase inhibitors; series mostly up to 46.1 µM; also: nearly all actives have a fitted effect of over 55% in size
In short: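 Luminescent ATP read-out (CellTiter-Glo, 30min at room temperature) measured viability of UCH-1 cells exposed for 48hr to test drugs at 15 concentrations, co-dosed with a five-agent combination of auranofin, camptothecin, doxorubicin, rubitecan and topotecan.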

Measured: Potency

NC(N)=N/N=C/c1c(Cl)cccc1Cl
inactive: [1] | [2] | [3]

COC(=O)[C@@H](N)Cc1ccc(O)c(O)c1
inactive: [1] | [2] | [3]

CC[N+](C)(C)c1cccc(O)c1
inactive: [1] | [2] | [3]

CCOC(=O)c1cnc2c(cnn2CC)c1NN=C(C)C
inactive: [1] | [2] | [3]

CC(N=C(NC#N)Nc1ccncc1)C(C)(C)C (stereo not given)
inactive: [1] | [2] | [3]

CCC(=O)c1ccc2c(c1)N(CCCN(C)C)c1ccccc1S2
inactive: [1] | [2] | [3]

c1ccc2c(c1)CCCC2C1=NCCN1 (stereo not given)
inactive: [1] | [2] | [3]

C[C@]12CCC(=O)C=C1CC[C@@H]1[C@@H]2C(=O)C[C@@]2(C)[C@H]1CC[C@]2(O)C(=O)CO
inactive: [1] | [2] | [3]

NC1=NCC2c3ccccc3Cc3ccccc3N12 (stereo not given)
inactive: [1] | [2] | [3]

CCCNC(C)C(=O)Nc1ccccc1C (stereo not given)
inactive: [1] | [2] | [3]

CCN(CC)CCOCCOC(=O)C1(c2ccccc2)CCCC1
inactive: [1] | [2] | [3]

NC(=O)c1ncn([C@@H]2O[C@H](CO)[C@@H](O)[C@H]2O)c1O
inactive: [1] | [2] | [3]

CO[C@@]1(NC(=O)CSCC#N)C(=O)N2C(C(=O)O)=C(CSc3nnnn3C)CS[C@@H]21
inactive: [1] | [2] | [3]

COC(=O)C1=C(C)NC(C)=C(C(=O)OCCN(C)Cc2ccccc2)C1c1cccc([N+](=O)[O-])c1 (stereo not given)
inactive: [1] | [2] | [3]

CN(C)C/C=C(/c1ccc(Br)cc1)c1cccnc1
inactive: [1] | [2] | [3]
